PubChem BioAssay (NCI)
About 83,000 compounds went through this panel and 20% of them were active in at least one assay; those are over-represented in the sample as a whole.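 Percent growth is the endpoint: 0 to 100 indicates growth inhibition (40 means 60% inhibition), 0 means no net growth, and negative values indicate cell death.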 Active and inactive are the calls of the source. The calls were made as follows: active = growth percent below 10; inactive = the rest.

Columns and labels:
Assay in all cases: NCI-60 one-dose screen, 48 h (100 = growth as untreated, 0 = no growth, -100 = all killed)
NCI-H226 lung = settings: 10 µM
NCI-H322M lung = settings: 10 µM
HOP-62 NSCLC = settings: 10 µM
NCI-H522 lung = settings: 10 µM
A549/ATCC NSCLC = settings: 10 µM
COLO 205 colon = settings: 10 µM
DU-145 prostate = settings: 10 µM
K-562 leukemia = settings: 10 µM
SF-539 CNS = settings: 10 µM
M14 melanoma = settings: 10 µM
HCT-15 colon = settings: 10 µM
HT29 colon = settings: 10 µM
SNB-75 CNS = settings: 10 µM
U251 CNS = settings: 10 µM
PC-3 prostate = settings: 10 µM
LOX IMVI melanoma = settings: 10 µM
MOLT-4 leukemia = settings: 10 µM
RPMI-8226 leukemia = settings: 10 µM
SK-OV-3 ovarian = settings: 10 µM
MDA-MB-468 breast = settings: 10 µM unless noted

Measured: growth

C#C[C@]1(O)CC[C@H]2[C@@H]3CC=C4c5sc(Nc6ccc(N(C)C)cc6)nc5CC[C@]4(C)[C@H]3CC[C@@]21C
inactive: NCI-H322M lung 42.5% | HOP-62 NSCLC 10.7% | A549/ATCC NSCLC 20.5% | SNB-75 CNS 33.8%
active: NCI-H226 lung -43.2% | NCI-H522 lung -57.1% | COLO 205 colon -28.6% | DU-145 prostate -8.05% | K-562 leukemia 4% | SF-539 CNS -75.7% | M14 melanoma -12.3% | HCT-15 colon -37.5% | HT29 colon -53.5% | U251 CNS -75% | PC-3 prostate 5.44% | LOX IMVI melanoma -80.3% | MOLT-4 leukemia -6.03% | RPMI-8226 leukemia -42% | SK-OV-3 ovarian -39.5% | MDA-MB-468 breast -56.3%

C#C[C@]1(O)CC[C@H]2[C@@H]3CC=C4c5sc(Nc6ccc(C(F)(F)F)cn6)nc5CC[C@]4(C)[C@H]3CC[C@@]21C
active: NCI-H522 lung -51.1% | A549/ATCC NSCLC 7.15% | COLO 205 colon -87% | DU-145 prostate 8.36% | K-562 leukemia 7.48% | SF-539 CNS -45.3% | M14 melanoma -21.4% | HCT-15 colon -34.8% | HT29 colon -31.8% | U251 CNS -82.9% | PC-3 prostate 1.89% | LOX IMVI melanoma -98.5% | MOLT-4 leukemia -8.2% | RPMI-8226 leukemia -6.6% | SK-OV-3 ovarian -4.49% | MDA-MB-468 breast 4.25%
inactive: NCI-H226 lung 16.2% | NCI-H322M lung 13.7% | HOP-62 NSCLC 10.9% | SNB-75 CNS 28.5%

C#C[C@]1(O)CC[C@H]2[C@@H]3CC=C4c5sc(Nc6cc(C)cc(C)n6)nc5CC[C@]4(C)[C@H]3CC[C@@]21C
active: HOP-62 NSCLC 6.05% | NCI-H522 lung -79.9% | A549/ATCC NSCLC 9.23% | COLO 205 colon -95.5% | K-562 leukemia 4.71% | SF-539 CNS -66% | M14 melanoma -42.1% | HCT-15 colon -69.5% | HT29 colon -74.2% | U251 CNS -58.9% | PC-3 prostate -4.36% | LOX IMVI melanoma -96% | MOLT-4 leukemia 1.29% | RPMI-8226 leukemia -16% | SK-OV-3 ovarian -62.4% | MDA-MB-468 breast -39.3%
inactive: NCI-H226 lung 13.8% | NCI-H322M lung 14.7% | DU-145 prostate 12.9% | SNB-75 CNS 33.9%

COc1cccc(O)c1/C=C1\SCc2cc3c(OC)cccc3[o+]c21
inactive: NCI-H226 lung 98.2% | NCI-H322M lung 103% | HOP-62 NSCLC 105% | NCI-H522 lung 102% | A549/ATCC NSCLC 108% | COLO 205 colon 140% | DU-145 prostate 114% | K-562 leukemia 106% | SF-539 CNS 98% | M14 melanoma 106% | HCT-15 colon 111% | HT29 colon 113% | SNB-75 CNS 115% | U251 CNS 114% | PC-3 prostate 97.9% | LOX IMVI melanoma 103% | MOLT-4 leukemia 112% | RPMI-8226 leukemia 107% | SK-OV-3 ovarian 118% | MDA-MB-468 breast 112%

COc1cc2oc(-c3cccc(C(=O)Nc4ccc(Cl)cc4)c3)cc(=O)c2c(OCCN)c1OC
active: NCI-H226 lung -76.6% | NCI-H322M lung -93.7% | HOP-62 NSCLC -62.7% | NCI-H522 lung -87.1% | A549/ATCC NSCLC -58.3% | COLO 205 colon -75.8% | DU-145 prostate -99% | K-562 leukemia -43.9% | SF-539 CNS -83.2% | M14 melanoma -89.7% | HCT-15 colon -76.6% | HT29 colon -91.2% | SNB-75 CNS -73.5% | U251 CNS -84.2% | PC-3 prostate -87.3% | LOX IMVI melanoma -84.3% | MOLT-4 leukemia -59.2% | RPMI-8226 leukemia -64.2% | SK-OV-3 ovarian -84.6% | MDA-MB-468 breast -73.4%

COc1cc(-c2nc3ccc(C)cc3[nH]2)ccc1OCc1nnc(-c2ccccc2Br)o1
inactive: NCI-H226 lung 65.3% | NCI-H322M lung 87.3% | HOP-62 NSCLC 73.7% | NCI-H522 lung 64% | A549/ATCC NSCLC 65.1% | COLO 205 colon 72.8% | DU-145 prostate 80.7% | K-562 leukemia 55.8% | SF-539 CNS 24.4% | M14 melanoma 71.2% | HCT-15 colon 36.4% | HT29 colon 20% | SNB-75 CNS 112% | U251 CNS 57.7% | PC-3 prostate 56.1% | LOX IMVI melanoma 71.8% | MOLT-4 leukemia 41.2% | RPMI-8226 leukemia 30.1% | SK-OV-3 ovarian 75.1% | MDA-MB-468 breast 61.6%

COc1ccc(C(=O)COc2ccc(NC(=O)Nc3ccccc3)cc2)cc1
inactive: NCI-H226 lung 87.6% | NCI-H322M lung 88.5% | HOP-62 NSCLC 101% | NCI-H522 lung 58.2% | A549/ATCC NSCLC 80.9% | COLO 205 colon 107% | DU-145 prostate 105% | K-562 leukemia 94.6% | SF-539 CNS 97% | M14 melanoma 93.6% | HCT-15 colon 80.3% | HT29 colon 103% | SNB-75 CNS 87.9% | U251 CNS 86.5% | PC-3 prostate 83.1% | LOX IMVI melanoma 58.9% | MOLT-4 leukemia 73.9% | RPMI-8226 leukemia 93.3% | SK-OV-3 ovarian 105% | MDA-MB-468 breast 80.9%
